The record followed here is PubChem BioAssay AID743279 (National Center for Advancing Translational Sciences (NCATS), 2014).

Among all 360,000 compounds or so, about 17,000 (4.7%) were called active. Inconclusive results (about 5%) are left out. This is one part of a sample in which actives are shown more often than they occur. Values without a mark were called inactive. Rule as the data show it: active = activity change below about -50%; inconclusive = mostly about -30% to -49%; inactive = weaker than that.
% is scaled to controls: 0 for no effect and ±100 for the full control effect.

The experiment can be described thus: qHTS for Inhibitors of Inflammasome Signaling: IL-1-beta AlphaLISA Primary Screen. To be noted: THP-1 LPS/ATP IL-1B secretion, 16 h; at 57.5 µM, hits give low values. The gist of the method: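 Secreted IL-1B measured by AlphaLISA bead assay after 16 h compound exposure of THP-1 cells; compounds (final up to 57.5 uM) added 1 h before LPS (250 ng/mL) and ATP (1.25 mM) stimulation; lower signal means less secretion.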
On the technique in general: Quantitative high-throughput screening tests each substance at several concentrations.
Consider `CC(=O)c1ccc(Oc2cc(C)nc(-n3nc(C)cc3C)n2)cc1`, for which the activity change is 46.7%.

Consider `Cc1nnc(NC(=O)c2ccc3nccnc3c2)s1`, for which the activity change is -17.3%.

In the case of `c1ccc(-n2nnnc2-c2cccnc2)cc1`, the activity change is -6.19%.

For `O=C1OC(Oc2ccc(Br)cc2)(c2ccccc2)c2ccccc21` (configuration not stated), the activity change is -13.8%.

Turning to `c1ccc2c(C[n+]3csc4ccccc43)cccc2c1`, the activity change is -14.6%.

As for `CC1=C(C(=O)OCc2ccccc2)C(c2ccc(C(F)(F)F)cc2)NC(=O)N1CCCCCC(=O)O` (configuration not stated), the activity change was 5.05%.

Consider `O=C(COC(=O)/C=C/c1ccc(OC(F)F)cc1)NC1CCCCC1`, for which the activity change was 17.5%.

Regarding `Cc1ccc(S(=O)(=O)N2CCN(C(=O)c3ccc(-n4cncn4)c([N+](=O)[O-])c3)CC2)cc1`, the activity change was -5.16%.

As to `c1ccc2c(c1)OC1OC2Oc2ccccc21`, the activity change was 10.9%.

With `O=C(CSc1cccc2cccnc12)N/N=C/c1cccnc1`, the activity change was -96.5% (active).

In the case of `O=C(c1ccncc1)N1CCN(c2ccc3ccccc3n2)CC1`, the activity change is 5.08%.

Take `COCCNc1ncnc2c1ncn2[C@H]1CN(CCN2CCOCC2)C[C@@H](CO)O1`: the activity change is 1.62%.

With `Cc1cc(C(=O)NC2CCN(Cc3ccccc3)CC2)n[nH]1`, the activity change is -8.74%.

Take `CC(=O)Nc1c2c(nn1-c1ccc(C)cc1C)CS(=O)C2` (configuration not stated): the activity change was 13.7%.

In the case of `CCc1nc2c(OCc3cccc(OC)c3)cccn2c1N(C)C(=O)C(C)C`, the activity change was 51.9%.

On to `O=C(Nc1cccc(F)c1)NC1CCCc2ccccc21` (configuration not stated), for which the activity change was -9.52%.

Consider `CC1=C(C(=O)N(C)C)CC(CC(=O)NCCN2CCOCC2)C(=O)N1Cc1ccccc1` (configuration not stated), for which the activity change is 17.7%.

On to `O=C(c1ccc(Cl)cc1)c1ccc(OCC(O)CN2CCCCC2)cc1` (configuration not stated), for which the activity change is -52.5% (active).

For the molecule `CCC(=O)N1CCc2cc(Br)c(S(=O)(=O)NCCN3CCCCC3CC)cc21` (configuration not stated), the activity change was -5.22%.

As for `O=C(Nc1ccc(F)cc1)N1CCN(c2ccc(F)cc2)CC1`, the activity change is 2.96%.

For the molecule `Cc1cccc(NC(=S)Nc2ccc3cn[nH]c3c2)c1`, the activity change is -16.5%.

For `Cc1ccc(C(=O)CN2C(=O)NC3(CCc4ccccc43)C2=O)c(C)c1` (configuration not stated), the activity change is -6.4%.

For `CCCCOc1ccc(NC(=O)CSCC(=O)OCC)cc1`, the activity change was -3.32%.

With `C=C1C(=O)OC2C1CCC(C)=CCCC1(C)OC21` (configuration not stated), the activity change was -113% (active).

For `O=C(CCCN1C(=O)/C(=C/c2cccs2)SC1=S)Nc1ccc(O)cc1`, the activity change was -71.2% (active).

As to `CNC(=O)/C(C#N)=C/c1c(F)cccc1Cl`, the activity change was -84.3% (active).

For the molecule `CN(C(=O)CN1C(=O)S/C(=C\c2ccccc2F)C1=O)C1CCS(=O)(=O)C1` (configuration not stated), the activity change is -16.9%.
